Rows were chosen to be rich in hits. Some 1.3% of all compounds tested hit in one or more screens of this group.
PI5P4Ka inh – qHTS for Inhibitors of phosphatidylinositol 5-phosphate 4-kinase (PI5P4K). 330,000 tested, 1.2% active. AID 652105, 2013. max response, %. Phosphatidylinositol 5-phosphate 4-kinase type-2 alpha (Homo sapiens), P48426. PI5P4Kalpha enzyme, ADP-Glo luminescence, 60 min; stronger effect = lower value; active means max response of -50% or lower; inconclusive means between -30% and -50%; inactive means -30% or higher; further: value at the top dose of about 77 µM; on the % scale 0 is the no-effect control and ±100 the full control effect
Target sequence (P48426 whole entry, looked up): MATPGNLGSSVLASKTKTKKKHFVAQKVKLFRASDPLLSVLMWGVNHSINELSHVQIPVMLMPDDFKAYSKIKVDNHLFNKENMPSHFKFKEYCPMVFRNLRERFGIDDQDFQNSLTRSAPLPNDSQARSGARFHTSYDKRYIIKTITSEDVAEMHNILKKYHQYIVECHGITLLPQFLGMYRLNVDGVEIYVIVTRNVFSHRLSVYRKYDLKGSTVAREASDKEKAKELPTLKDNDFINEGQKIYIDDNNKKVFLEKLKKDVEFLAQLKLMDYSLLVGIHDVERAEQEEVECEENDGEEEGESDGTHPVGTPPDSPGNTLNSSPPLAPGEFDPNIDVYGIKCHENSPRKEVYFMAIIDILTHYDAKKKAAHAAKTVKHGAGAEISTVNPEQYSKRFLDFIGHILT
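Quantitative HTS of the MLSMR library against PI5P4Kalpha with substrate. ATP added last at 5 microM final; room temperature, 60 minutes. Remaining ATP depleted, ADP converted and read as luminescence.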
WRN helicase inh – qHTS for Inhibitors of WRN Helicase | AID 651768, 2012 | Potency, µM (series often up to 114 µM), inactives show top-dose activity change, negative = inhibition, actives largely listed as inhibitors | 360,000 tested, 0.46% active | WRN helicase unwinding, fluorescent forked duplex, kinetic; further: potency means the concentration at half of the fitted maximal effect; on the % scale 0 is the no-effect control and ±100 the full control effect; nearly all actives have a fitted effect of over 55% in size
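Kinetic fluorescence helicase assay: unwinding of a quenched forked DNA duplex (100 nM final) with 2 mM ATP final raises red fluorescence (525/598 nm). Compounds sat 15 min at room temperature with 20 nM WRN beforehand.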
PGK inhibitor – qHTS Assay to Find Inhibitors of Phosphoglycerate Kinase. AID 602233, 2012. PGK/GAPDH coupled, Kinase-Glo luminescence, 60 min. 380,000 tested, 0.043% active. Phosphoglycerate kinase, glycosomal (Trypanosoma brucei brucei), P07378. Potency, µM (doses to about 57.5 µM), without a hit: at the top dose activity change, negative = inhibition, actives largely listed as inhibitors; further: potency means the concentration at half of the fitted maximal effect; on the % scale 0 is the no-effect control and ±100 the full control effect; nearly all actives have a fitted effect of over 60% in size
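Luminescent ATP detection (Kinase-Glo Plus) follows a 60-minute room-temperature incubation, with wells lacking PGK as controls. Buffer: 100 mM TEA (pH 7.6), 5 mM MgCl2, 0.01% Tween-20. Coupling enzyme GAPDH (100 nM final) supplies unstable 1,3-BPG in-well.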
FEN1 inhibitor – qHTS Assay for the Inhibitors of Human Flap endonuclease 1 (FEN1) | P39748 | Recombinant FEN1 flap cleavage, fluorescence, 15 min | Potency, µM (doses to about 114 µM), for the others: at the highest dose activity change, negative = inhibition, most hits filed as inhibitors | 390,000 tested, 0.35% active | AID 588795, 2011; further: potency means the concentration at half of the fitted maximal effect; on the % scale 0 is the no-effect control and ±100 the full control effect; nearly all actives have a fitted effect of over 65% in size
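Compounds are tested as a concentration series against 10 nM FEN1; after a 15 min room-temperature preincubation, 50 nM substrate starts cleavage, with plate reads at 0 and 15 min. Normalized responses are fitted by a Hill equation.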
Glioma ERSR ind – qHTS for Inducers of the Endoplasmic Reticulum Stress Response (ERSR) in Human Glioma: qHTS. Potency, µM, without a hit: at the highest dose activation, actives largely listed as activators. 420,000 tested, 0.02% active. U87-MG GRP78 promoter luciferase reporter, 16 h; further: potency means the concentration at half of the fitted maximal effect; series mostly up to about 76 µM; % of control where 0% means no effect; nearly all actives have a fitted effect of over 35% in size
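Stably transfected U87-MG glioma cells carrying a GRP78-based luciferase sensor; 16 h compound incubation. Luminescence end-point read 10 min after Bright-Glo addition at room temperature.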
Pin1 inh – qHTS Assay to Find Inhibitors of Pin1; 390,000 tested, 0.009% active; Peptidyl-prolyl cis-trans isomerase NIMA-interacting 1 (Homo sapiens), Q13526; Potency, µM (titrated, usually from 115 µM), inactives show at the top dose activity, negative = inhibition, most hits filed as inhibitors; AID 504891, 2011; Pin1 FP peptide displacement, HiFluor488, 10 min; active means well fitted inhibition curve with a large enough effect in the polarisation, with a control signal flat, not every such curve was filed as active; inconclusive means small, poorly fitted or top-dose-only effect, or effect the other way, or a change in a side signal; inactive means no such curve, though single readings can be large or run the other way; the % refers to the polarisation; further: potency means the concentration at half of the fitted maximal effect; on the % scale 0 is the no-effect control and ±100 the full control effect
Target sequence (Q13526 whole entry, looked up): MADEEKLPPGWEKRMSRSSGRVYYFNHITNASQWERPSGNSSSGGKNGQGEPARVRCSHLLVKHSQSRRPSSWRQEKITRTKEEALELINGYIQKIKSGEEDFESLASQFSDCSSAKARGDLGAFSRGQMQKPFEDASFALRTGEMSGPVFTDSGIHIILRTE
ADP-Glo counter – qHTS for Inhibitors of PI5P4K: ADP-Glo counter assay | shares compounds with PI5P4Ka inh | ADP-Glo detection counter-screen, luciferase luminescence, no enzyme | Potency, µM (doses to about 76.9 µM), for the others: at the highest dose activity change, negative = inhibition, hits mostly inhibitors | 1,100 tested, under 10 active
The depositor's hits bear a star; i = inactive; ? = inconclusive; nt = not tested or not shown; [ ] = another dose, or the depositor's remark. Unless noted, the call rests on the fitted dose curve; in most records, active means well fitted curve in the direction sought with a large enough effect; inconclusive means small, poorly fitted or top-dose-only effect, or another doubt; inactive means no such curve, though single readings can be large; an effect the other way counts as inactive or inconclusive.

SMILES	PI5P4Ka inh	WRN helicase inh	PGK inhibitor	FEN1 inhibitor	Glioma ERSR ind	Pin1 inh	ADP-Glo counter
O=C(NCc1nc2ccccc2[nH]1)c1ccc(S(=O)(=O)N2CCCC2)cc1	-1	4%	-6%	4%	-2%	9%	nt
O=C(NCc1ccc2c(c1)OCO2)c1cc2ncc(Br)cn2n1	-65*	?	?	7%	1%	?	-4%
COCCNc1nc(NCC2CCCCC2)c2sc(-c3ccccc3)cc2n1	nt	-5%	nt	nt	-11%	nt	-2%
O=C(O)C1CSC(c2coc3ccccc3c2=O)N1 (stereo not given)	-67*	?	-16%	9%	0%	?	2%
O=S1(=O)N=C(Oc2ccc3ccccc3c2)c2ccccc21	nt	nt	nt	nt	nt	2%	nt
Cc1ccc(C(CCN(Cc2ccccc2)C(=O)c2ccco2)c2ccco2)cc1 (stereo not given)	-58*	?	-8%	-4%	-1%	?	-2%
O=C(NCCO)c1cccc2c1C(=O)c1ccccc1-2	-9	-3%	-4%	-21%	-3%	-12%	nt
O=S(=O)(c1ccc2c(c1)OCCO2)N1CCN(S(=O)(=O)c2cc(F)c(Br)cc2F)CC1	nt	nt	nt	nt	nt	0%	nt
CCOc1ccc(-c2ccc(SC)nn2)cc1	-50*	-17%	?	6%	-16%	-1%	16µM*
O=C1CCCC2=C1C(c1ccccc1Cl)N=C(Nc1nc3ccccc3o1)N2 (stereo not given)	nt	nt	nt	nt	nt	-6%	nt
O=C1NN(c2ccccc2)C(=O)/C1=C\c1ccccc1	-1	-8%	8%	-19%	-7%	?	nt
C#CCOc1ccc(/C=C2/C(=O)N(c3cccc(C(=O)O)c3)N=C2C)cc1OC	-19	?	i	?	2%	1%	nt
O=C(CSc1nncn1-c1ccccc1)Nc1ccc(N2CCOCC2)cc1	-56*	?	-8%	0%	-3%	-2%	1%
O=C(COc1ccccc1)Nc1cccc(-c2ccc(N3CCOCC3)nn2)c1	-13	-4%	-3%	5%	-2%	-8%	-14%
COCCOC(=O)c1[nH]c2c(c1C)C(=O)CC(c1ccco1)C2 (stereo not given)	-55*	?	-27%	?	-4%	?	-9%
CCCCn1c(SC(C)C(=O)c2ccc(OC)cc2)nc2cc(S(N)(=O)=O)ccc21 (stereo not given)	nt	-26%	-3%	?	-3%	6%	nt
COCCOC(=O)c1[nH]c2c(c1C)C(=O)CC(c1ccccc1)C2 (stereo not given)	-1	-2%	-5%	-7%	-4%	-3%	nt
COc1ccc(NC(=O)c2cc3c(C)nn(-c4ccccc4)c3s2)c(OC)c1	nt	nt	-1%	-2%	-6%	-4%	nt
Oc1ccc(CNc2ccc(F)cc2)c2cccnc12	-54*	?	0%	-21%	0%	?	2%
COc1ccc2c(CC(=O)N3CCN(S(=O)(=O)c4ccc(F)cc4)CC3)coc2c1	-53*	-28%	i	-10%	-4%	9%	2%
O=C(NC(c1ccc(Cl)cc1)c1cc(Cl)c2cccnc2c1O)c1cccnc1 (stereo not given)	-63*	-7%	-8%	-17%	-2%	25%	-9%
Cc1c(C(=O)NCc2ccc3c(c2)OCO3)cnn1-c1ncc2c(n1)-c1ccccc1CC2	nt	nt	nt	nt	3%	nt	nt

Screens deposited in PubChem BioAssay by National Center for Advancing Translational Sciences (NCATS).
